Vaccinia stage: Vaccinia orthopox stage-specific inhibition. Vaccinia-infected cells, mCherry/Venus stage reporter fluorescence; active compounds read low. activity change (mCherry), % (test concentration not listed). hit rate 0.01% among 89,000; in the data active = activity change below about -37%, passing the limit was not always enough; tested in A549 cells
* marks the source's active call; other numbers are inactive results. Many of the other results were omitted from the sample, so hits are more common in it than they were.

CC(C)NC(=O)N[C@H]1C[C@@H]2O[C@H](CO)CC[C@@H]2O[C@@H]1CCc1ccc(-c2ccccc2F)cc1 was read as Vaccinia stage 11.
For CN(C)C(=O)c1ccc(-c2cccc(-c3nc(C(=O)NC4CCCCC4)cc4c3[C@@H](CCO)N([S@](=O)C(C)(C)C)C4)c2)cc1 the results were Vaccinia stage -51*.
For COC(=O)C[C@@H]1C[C@H]2c3cc(NS(=O)(=O)c4cccc(OC)c4)ccc3O[C@H]2[C@@H](CO)O1 the results were Vaccinia stage 8.
For C[C@H]1CN([C@@H](C)CO)C(=O)c2cc(C3=CCCC3)cnc2O[C@@H]1CN(C)C(=O)c1ccc(F)cc1 the results were Vaccinia stage 10.
For COc1ccc2c3c([nH]c2c1)[C@H](CO)N(C(=O)C1CCC1)CC31CN(Cc2nccs2)C1 the results were Vaccinia stage 5.
COC(=O)C[C@@H]1CC[C@H]2[C@@H](COc3ccc(NC(=O)Nc4c(C)noc4C)cc3C(=O)N2C)O1 was read as Vaccinia stage 21.
For C[C@H](O)C#Cc1ccc2c(c1)O[C@H](CN(C)CC1CCCCC1)[C@H](C)CN([C@H](C)CO)S2(=O)=O the results were Vaccinia stage -3.
C[C@H](CO)N1C[C@H](C)[C@@H](CN(C)C)Oc2ccc(NC(=O)C3CC3)cc2CC1=O was read as Vaccinia stage 23.
`O=C(C[C@H]1CC[C@H](NC(=O)c2cccnc2)[C@@H](CO)O1)NCc1ccncn1` gave Vaccinia stage 13.
For CC(C)(C)[S@](=O)N1Cc2cc(C(=O)NC3CCCC3)nc(-c3cccc(Br)c3)c2[C@@H]1CCO the results were Vaccinia stage -19.
CNC[C@@H]1OCCCC[C@H](C)Oc2ccc(NS(=O)(=O)c3cccs3)cc2C(=O)N([C@@H](C)CO)C[C@H]1C was read as Vaccinia stage 31.
Screening COCCNC(=O)c1cc2c(c(-c3cccc(-c4cccc(F)c4)c3)n1)[C@@H](CCO)N([S@](=O)C(C)(C)C)C2 returned Vaccinia stage -17.
`Cc1ccc(-c2ccc(C3[C@H]4CNC[C@@H]3N4C(=O)Nc3ccccc3Cl)cc2)cc1` (some centres undefined) gave Vaccinia stage -15.
`CC(C)NC(=O)Nc1ccc2c(c1)C(=O)N([C@@H](C)CO)C[C@H](C)[C@H](CN(C)C(=O)NC(C)C)OCCCC[C@@H](C)O2` gave Vaccinia stage 22.
COc1ccccc1CN1CC[C@H]2[C@H](CO)Nc3ccc(-c4ccc(C(=O)N(C)C)cc4)cc3[C@H]21 was read as Vaccinia stage -40*.
CC=Cc1ccc2n(c1=O)C[C@H]1[C@H](CO)[C@@H](C(=O)NCc3ccccc3F)N(CC)[C@@H]21 (mixture of isomers) was read as Vaccinia stage 5.
Screening CN1C[C@H](O)COC[C@H]2O[C@H](CC(=O)N3CCN(c4ccccc4)CC3)CC[C@@H]21 returned Vaccinia stage 22.
CCC(=O)N(C)C[C@@H]1Oc2cc(C#Cc3cccnc3)ccc2S(=O)(=O)N([C@H](C)CO)C[C@H]1C was read as Vaccinia stage 13.
Screening O=C(Nc1nccs1)[C@@H]1[C@@H](CO)[C@@H]2Cn3c(ccc(-c4cccnc4)c3=O)[C@@H]2N1CC1CCCC1 returned Vaccinia stage 13.
